Compounds with a hit are over-represented: about 13% of the library has one in this group of screens.
FMDV inh: antivirals against foot and mouth disease virus | actives 1.2% (n = 410,000) | Potency, µM (highest dose often 57.9 µM), actives largely listed as inhibitors | FMDV antiviral cell-based qHTS; calls by dose curve; tested in HEK293T cells; also: read-out not given here; nearly all actives have a fitted effect of over 45% in size
Shiga inhibitor: blocks Shiga toxin action in Vero cells | Vero cells, Shiga toxin protein synthesis inhibition reporter | inhibition, % at 38.7 µM | actives 9.2% (n = 290,000); in the data active = inhibition mostly above about 28%, no sharp cut-off; inactive = mostly below about 43%
Marburg entry inh: blocks Marburg virus binding to or entry into cells | Marburg virus pseudotyped entry inhibition, cell reporter | Potency, µM (series often up to 37.8 µM), usual class: inhibitors | actives 1.8% (n = 300,000) | AID 540276; calls by dose curve; tested in HEK293 cells
LASV entry inh: blocks Lassa virus binding to or entry into cells; Lassa virus pseudotype entry inhibition, cell reporter; Potency, µM (highest dose often 37.9 µM), usual class: inhibitors; actives 1.2% (n = 300,000); AID 540256; calls by dose curve; tested in HEK293 cells; also: nearly all actives have a fitted effect of over 50% in size
HCV inhibitor: HCV inhibition. Huh7.5.1 HCVcc-Cre infection, luciferase reporter, 44 h. Potency, µM (doses to about 41.8 µM), usual class: inhibitors. actives 3.4% (n = 340,000). AID 651820; active = well fitted inhibition curve with a large enough effect; inconclusive = small, poorly fitted or top-dose-only effect, or another doubt; inactive = no such curve, though single readings can be large or run the other way
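Whole-lifecycle infectious HCVcc-Cre system; cells 1,000/well, compound then virus (~0.5 moi) added 4 h after plating, 44 h culture. Luciferase read 15 sec following 15 min substrate incubation, room temp.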
CHX counter: affects cycloheximide protein synthesis inhibition readout, counter-screen | cell reporter, cycloheximide protein synthesis inhibition counterscreen | max response, % | actives 12% (n = 300,000); in the data active = max response mostly above about 13%, no sharp cut-off; inactive = mostly below about 14%; also: read at 38.3 µM for the half of the compounds with a filed dose
Of the large screens only hits and unclear results are named; the others gave an inactive call.

Cc1c(=O)n(OCc2ccccc2F)c2ccccc2[n+]1[O-]	none
NC(=O)c1ccccc1NC(=O)/C=C/c1ccc(Cl)cc1	Shiga inhibitor 90, Marburg entry inh inconclusive, CHX counter 48
O=C(Nc1ccc(F)c(F)c1)c1ccc(F)c(S(=O)(=O)N2CCC3(CC2)OCCO3)c1	FMDV inh inconclusive, Marburg entry inh inconclusive, LASV entry inh inconclusive, HCV inhibitor 13µM
N/C(Cn1cncn1)=N\NC(=O)C(=O)Nc1cccc(C(F)(F)F)c1	none
Clc1ccc(Oc2ccccc2)c2ncccc12	none
COc1cccc2c1OC1(CCN(C(C)C)CC1)N1N=C(c3cccnc3)CC21 (stereo not drawn)	Shiga inhibitor 90, LASV entry inh inconclusive, CHX counter 53
COc1ccc(C(=O)NCCCOC(C)C)cc1OC1CCN(C(C)=O)CC1	Shiga inhibitor 96.4, Marburg entry inh inconclusive, CHX counter 35.5
S=C(NCC1CCCO1)Nc1ccc(Cl)cc1 (stereo not drawn)	Marburg entry inh inconclusive, CHX counter 15.9
CC(=O)NS(=O)(=O)c1ccc(NC(=O)c2cccc(S(=O)(=O)N3CCc4ccccc43)c2)cc1	none
N#CC(C(=O)Nc1ccccc1)=C1CCCCC1	CHX counter 15 (no result: FMDV inh)
O=C(CSCc1ccc(Cl)cc1)Nc1ccc(-c2nnc(-c3ccccc3)o2)cc1	HCV inhibitor 7.08µM
O=C(CCn1nnc2ccccc21)N1CCN(c2ccccc2)CC1	Shiga inhibitor 78
CSCCC(NC(=O)c1ccccc1Br)C(=O)NC(C)CCc1ccccc1 (stereo not drawn)	LASV entry inh inconclusive (no result: HCV inhibitor)
CCCC(=O)Nc1ccccc1NC(=O)c1ccc(OC(C)=O)cc1	none
O=C(CSc1nnc(Cc2cccs2)n1-c1ccccc1)NC1CCCCC1	LASV entry inh 14µM
O=C1/C(=C/c2ccncc2)CCc2ccccc21	FMDV inh inconclusive, Shiga inhibitor 56, CHX counter 34 (no result: Marburg entry inh, LASV entry inh)
Cc1ccc(NC(=O)c2cc3ccccc3o2)cc1S(=O)(=O)N(C)C	LASV entry inh inconclusive, HCV inhibitor 11.2µM, CHX counter 53.8
Cc1ccc(S(=O)(=O)N2C[C@]3(O)C[C@@H]4C(=O)N(c5ccccc5)C(=O)[C@@H]4C[C@]3(OC(=O)NC3CCCC3)C2)cc1	FMDV inh 16µM (no result: Shiga inhibitor, Marburg entry inh, LASV entry inh, HCV inhibitor, CHX counter)
COC(=O)C1=C(C)N(CCC2=CCCCC2)C(=O)C1	CHX counter 21
O=C(Cc1ccccc1)NN=C1CCCC1	none (no result: Shiga inhibitor, CHX counter)
Oc1ccc(C=Nc2cccc3ncccc23)c(O)c1	HCV inhibitor inconclusive
Cc1ccc(C(=O)N/C(=C/C=C\c2ccccc2)C(=O)NCc2ccco2)cc1	Marburg entry inh inconclusive, LASV entry inh inconclusive, CHX counter 17.3
Cn1c(CSc2ccccc2)c(C#N)c2ccccc21	Shiga inhibitor 81, LASV entry inh inconclusive, CHX counter 43
Cc1ccc(N2C(=O)C(CN(C)C)C2c2ccccc2)cc1 (stereo not drawn)	Marburg entry inh inconclusive
Clc1ccc(OCc2cn3ccccc3n2)c2ncccc12	Shiga inhibitor 89.8, Marburg entry inh inconclusive, CHX counter 37.2
COc1cc2nc(N3CCNCC3)nc(N)c2cc1OC	Marburg entry inh inconclusive, HCV inhibitor 22.4µM
CCCNC(=O)C1CC(=O)N(c2ccc(OCc3ccc(F)cc3)cc2)C1 (stereo not drawn)	Shiga inhibitor 112, CHX counter 33 (no result: Marburg entry inh, LASV entry inh)
OC(COc1ccc(-c2ccccc2)cc1)CN1CCOCC1 (stereo not drawn)	CHX counter 21.9 (no result: FMDV inh, Marburg entry inh, LASV entry inh, HCV inhibitor)
CC(=O)c1cccc(Nc2nc(=O)c3cccnc3s2)c1	none
O=C1CCCN1CCCNc1ccc2nnc(CCC(=O)N3CCN(c4ccc(F)cc4)CC3)n2n1	none (no result: Marburg entry inh, LASV entry inh)
CCNC1=C(Cl)C(=O)c2ccccc2C1=O	HCV inhibitor inconclusive
Cc1ccccc1Nc1nc(N)nc(COC(=O)c2ccccc2)n1	Shiga inhibitor 78.9, LASV entry inh inconclusive, CHX counter 81.5
O=C(CCl)N(Cc1ccccc1)c1ccccc1	FMDV inh 22µM, Marburg entry inh 16µM, LASV entry inh inconclusive, HCV inhibitor 5µM, CHX counter 26
Cc1ccc(NC(=O)c2cc(-c3ccccc3)n[nH]2)cc1	Shiga inhibitor 49, CHX counter 39 (no result: Marburg entry inh, LASV entry inh)
O=C(CC(c1ccccc1)c1ccccc1O)NCc1ccccc1 (stereo not drawn)	Marburg entry inh inconclusive, LASV entry inh inconclusive
O=C(/C=C/c1ccc(Cl)cc1)NC(=S)Nc1ccccc1C(=O)O	none (no result: Marburg entry inh, LASV entry inh)
COC(=O)C1=C(C)NC(=O)/C1=C\c1cc(C)n(-c2c(C)cccc2C)c1C	Marburg entry inh 12µM, LASV entry inh inconclusive, HCV inhibitor inconclusive (no result: FMDV inh)
COc1ccc(/C=N/Nc2nc(N)cc(Cl)n2)cc1OC	Marburg entry inh inconclusive, CHX counter 21
O=C(C(=O)c1ccc(O)cc1)c1ccccc1	none (no result: Marburg entry inh, LASV entry inh)
O=C(OCc1ccccc1F)c1ccc(-c2nnn(Cc3ccccc3)n2)cc1	none (no result: Shiga inhibitor, HCV inhibitor, CHX counter)
Oc1ccc(-c2n[nH]c(C(F)(F)F)c2-c2ccccc2)c(O)c1	FMDV inh 20µM, Marburg entry inh inconclusive, LASV entry inh inconclusive, HCV inhibitor 5.62µM
O=C(NCCCN1CCCC1=O)c1ccc(OCc2ccccc2)cc1	Marburg entry inh inconclusive, CHX counter 28
Cc1[nH]n(-c2ccccc2)c(=O)c1C(=O)c1ccc([N+](=O)[O-])cc1	FMDV inh inconclusive, Marburg entry inh inconclusive
C/C(Cn1nc([N+](=O)[O-])cc1C)=N\NC(=O)c1cccc(Br)c1	CHX counter 30.9
CSc1nsc(SC)c1C(=O)NC(=O)Nc1cccnc1	none (no result: Marburg entry inh, LASV entry inh)
Cc1cccc(NS(=O)(=O)c2cc(C(=O)OCC(=O)Nc3cc(C)on3)ccc2C)c1	Marburg entry inh inconclusive, LASV entry inh inconclusive
O=C(O)c1ccccc1Nc1ccccc1	Marburg entry inh inconclusive, HCV inhibitor 5µM (no result: Shiga inhibitor, CHX counter)
O=C(NCCCN1CCCC1=O)Nc1cc(Cl)ccc1Cl	none (no result: Marburg entry inh, LASV entry inh)
Cc1ccc(OCCNC(=O)CNC(=O)c2ccccc2Cl)cc1	none (no result: Shiga inhibitor, CHX counter)
Oc1ccc(/C=N/N2CCOCC2)c(O)c1O	none
COc1cc(CCC(=O)OCC(=O)Nc2sccc2C(N)=O)cc(OC)c1OC	FMDV inh 17.8µM, HCV inhibitor 12.6µM (no result: Shiga inhibitor, CHX counter)
Cc1ccc(CNC(=O)c2ccc3oc(=O)n(Cc4ccccc4)c3c2)cc1	LASV entry inh inconclusive (no result: Shiga inhibitor, Marburg entry inh, HCV inhibitor, CHX counter)
Cc1nn(-c2ccccc2)c(C)c1/C=N/NC(=O)c1cc(C23CC4CC(CC(C4)C2)C3)[nH]n1	FMDV inh inconclusive, Marburg entry inh inconclusive, LASV entry inh inconclusive, HCV inhibitor 10µM
CCCC[C@@H]1CNC(=O)C(=O)N1CCc1cc(C(F)(F)F)cc(C(F)(F)F)c1	none (no result: Marburg entry inh, LASV entry inh)
CCC1CN(CCNC(=O)c2cccnc2OC)Cc2cc(OC)ccc2O1 (stereo not drawn)	none (no result: Shiga inhibitor, Marburg entry inh, LASV entry inh, HCV inhibitor, CHX counter)
CC1=C(CC(=O)c2ccccc2)C(=O)c2ccccc2C1=O	FMDV inh inconclusive, Shiga inhibitor 87, Marburg entry inh inconclusive, HCV inhibitor inconclusive, CHX counter 36
COc1cccc(-c2nc(CS(=O)(=O)CC(=O)Nc3ccccc3Cl)c(C)o2)c1	HCV inhibitor 13µM
O=Cc1c(NCc2ccco2)nc2ccccn2c1=O	CHX counter 16
COc1ccccc1NC(=O)CN1C(=O)CC(C)S(=O)(=O)c2ccccc21 (stereo not drawn)	none (no result: HCV inhibitor)
